About 83,000 compounds went through this panel and 20% of them were active in at least one assay; those are over-represented in the sample as a whole.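 Activity criterion: percent growth below 10, measured after cells in 96-well plates were exposed to a single compound concentration for 48 hours.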 A number with no mark means an inactive call. Active and inactive are the calls of the source.
Legend:
Test in all cases: NCI-60 one-dose screen, 48 h (100 = growth as untreated, 0 = no growth, -100 = all killed)
Conditions in all cases: 10 µM unless noted
[1] = system: NCI-H23 lung
[2] = system: NCI-H226 lung
[3] = system: NCI-H322M lung
[4] = system: HOP-62 NSCLC
[5] = system: NCI-H460 lung
[6] = system: HOP-92 NSCLC
[7] = system: NCI-H522 lung
[8] = system: A549/ATCC NSCLC
[9] = system: 786-0 renal
[10] = system: COLO 205 colon

Structure (SMILES)	growth [1]	growth [2]	growth [3]	growth [4]	growth [5]	growth [6]	growth [7]	growth [8]	growth [9]	growth [10]
O=C(c1ccccc1)N1N=C(c2ccc(-n3ccc(C(F)(F)F)n3)c(F)c2)CC1c1ccc[nH]1 (stereo not given)	104%	108%	98.7%	122%	102%	141%	89.9%	99.9%	97.1%	116%
O=C1c2ccccc2CCC12OC2c1cn(-c2ccccc2)nc1-c1ccc(Cl)cc1 (stereo not given)	103%	75.1%	99.6%	108%	58.9%	40.5%	87.1%	92.7%	115%	93.9%
COc1ccc(-c2[nH][nH]c(=O)c2-c2nc3ccccc3s2)cc1	105%	98%	100%	104%	105%	108%	96.3%	107%	100%	112%
CC(=O)OC[C@]12CC[C@@H](C(=O)CBr)[C@@H]1[C@H]1CC[C@@H]3[C@@]4(C)CC[C@H](OC(C)=O)C(C)(C)[C@@H]4CC[C@@]3(C)[C@]1(C)CC2	95.4%	100%	103%	103%	105%	96%	-63.9% (active)	106%	95.1%	101%
COc1cc(/C=C\c2cc(OC)c(OC)c(OC)c2)cc(N)c1OC	83.6%	97.8%	81.3%	79.8%	104%	78.4%	58.6%	93.1%	82.3%	104%
Cc1cc(C)c(S(=O)(=O)Oc2ccccc2[N+](=O)[O-])c(C)c1	32.9%	60%	52.6%	39.8%	8.64% (active)	38.1%	-12.5% (active)	31.2%	33%	22.9%
CCNc1nc2ccc(Nc3ccnc4cc(Cl)ccc34)cc2[nH]1	89.6%	94.8%	97.5%	94.7%	85.9%	61%	98.3%	90.8%	72.2%	61.2%
O=C(CCN1CCCC1)Nc1ccc2c(NCCCCc3ccccc3)c3ccccc3nc2c1	-57.9% (active)	63.1%	-24.8% (active)	-46.6% (active)	-69% (active)	-2.02% (active)	-38.7% (active)	-45.5% (active)	15%	-47.1% (active)
O=S(=O)(NCCNc1nccc(-c2c(-c3cccc(O)c3)nc3occn23)n1)c1ccc(C(F)(F)F)cc1	102%	106%	108%	107%	94.9%	92.6%	94.6%	94.8%	101%	44.1%
CCCCCN1C=C/C(=C\C(=O)N(C)c2ccc(OC(F)(F)F)cc2)c2ccccc21	87.1%	95%	99.6%	90.8%	101%	98.1%	78.5%	91.3%	99.4%	104%
O=S(=O)(NCCNc1nccc(-c2c(-c3cccc(O)c3)nc3occn23)n1)c1ccc(Cl)cc1	103%	109%	112%	120%	102%	115%	98.6%	101%	109%	32.7%
COC(=O)C1=C(C(=O)ON)[C@@H]2C=C[C@@]1([C@@H](Cc1ccccc1)Nc1ccccc1)O2	90.6%	105%	99.5%	102%	107%	63.1%	-74.7% (active)	92.9%	101%	-67% (active)
Cc1ccc(-n2cc(-c3ccccc3)c3c2N=NN2CCN=C32)cc1	93.1%	82.3%	97.4%	97.4%	104%	102%	90.2%	105%	99.3%	120%
O=S(=O)(NCCNc1nccc(-c2c(-c3cccc(O)c3)nc3occn23)n1)c1ccccc1	93.5%	104%	93.7%	119%	80.6%	80.9%	77.5%	78.9%	93.3%	34.6%
CCCCCOc1ccc(/C=N/Nc2cc(C)nc3ccc(Cl)cc23)cc1	62.5%	88%	44.3%	29.7%	-63.1% (active)	56.7%	-30.6% (active)	-8.41% (active)	-85.2% (active)	-55.9% (active)
CC(C)(C)c1cc(/C=N/NC(=O)c2ccccc2NC(=O)c2cccs2)c(O)c(C(C)(C)C)c1	48.6%	55.1%	39.1%	20.7%	-11% (active)	75.4%	27.8%	12.8%	18.4%	4.49% (active)
C/C(=N\NC(=O)CSc1nc2ccccc2c(=O)n1CCc1ccc(S(N)(=O)=O)cc1)c1ccccn1	50.4%	43.4%	25.9%	25.2%	12.1%	67.5%	18.9%	21.1%	34.8%	8.47% (active)
O=C(/C=C/c1c(-c2ccc(Cl)cc2)nn(-c2ccccc2)c1C(F)(F)F)c1ccc(Cl)cc1	80.8%	101%	93.3%	90.9%	82.3%	65.1%	78.9%	81.3%	95.9%	110%
CCCC/C=N/NC(=S)NCc1ccccc1	103%	98.6%	105%	82.1%	101%	93.6%	94.6%	97.9%	102%	100%
C#Cc1cccc(NC(=O)c2cccc(NC(=O)CCl)c2)c1	-77.6% [8.25 µM] (active)	-32% [8.25 µM] (active)	58.8% [8.25 µM]	-24.9% [8.25 µM] (active)	-60.8% [8.25 µM] (active)	-65.3% [8.25 µM] (active)	-65.8% [8.25 µM] (active)	1.7% [8.25 µM] (active)	-71.8% [8.25 µM] (active)	-53% [8.25 µM] (active)
Cc1nn(-c2ccccc2)c(Oc2c(Cl)cccc2Cl)c1/C=N/N=c1\sc2ccccc2n1C	72.5%	53.3%	82.2%	83.6%	17.4%	60.3%	65.5%	47.5%	50.8%	40.8%
O=S(=O)(Nc1ccc(-n2cnc3cc(-c4ccc(O)cc4)ccc32)cc1)c1ccccc1	99.8%	92.1%	93%	102%	95.1%	130%	50.8%	77.2%	101%	136%
COc1cc(/C=C2\COc3ccc(-c4ccccc4)cc3C2=O)cc(OC)c1	70.1%	87.4%	85.9%	113%	66.7%	70.3%	39.2%	72%	89.3%	107%
O=[N+]([O-])c1cc(Br)c2cccc3c2c1CC3	106%	103%	106%	118%	106%	97.1%	108%	98.5%	96.5%	118%
CCCCCCCCCCCCCCCC[N+]1(C)CCN(SN2CC[N+](C)(CCCCCCCCCCCCCCCC)CC2)CC1	52.8%	78.9%	80.3%	56.6%	29.6%	15.5%	54.8%	72%	30.3%	61%
O=C(Cc1ccc(/C=C/C(=O)c2ncc[nH]2)cc1)Nc1ccc(Cl)cc1	28.6%	82.2%	42.8%	8.21% (active)	-35.5% (active)	76%	34.2%	33.2%	4.48% (active)	32.9%

Reference: PubChem BioAssay (NCI)
